An excerpt weighted towards active compounds, which were near 19% of everything screened.
TDP1 cell CPT = growth inhibition of DT40 Tdp1-/-;hTDP1 cells with camptothecin (screen for TDP1 inhibitors); 12% of 420,000 active; Potency, µM (series often up to 46.2 µM), inactives show top-dose activity change, negative = growth inhibition, actives largely listed as inhibitors; chicken DT40 Tdp1-/-;hTDP1 cells + 20 nM CPT, ATP luminescence, 48 h; note: potency is the fitted concentration of half-maximal effect; nearly all actives have a fitted effect of over 55% in size
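Chicken DT40 Tdp1-/- cells complemented with human TDP1, 400 cells/well, exposed to compounds plus 20 nM camptothecin for at least 48 h at 37 C; viability read as ATP content by CellTiter-Glo luminescence.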
TDP1 cell noCPT = qHTS for Inhibitors of human tyrosyl-DNA phosphodiesterase 1 (TDP1): qHTS in cells in absence of CPT. DT40 Tdp1-/- hTDP1 cells, no CPT, ATP luminescence, 48 h. Potency, µM (series often up to 46.2 µM), inactives show at the top dose activity change, negative = growth inhibition, actives largely listed as inhibitors. 15% of 420,000 active. AID 686978, 2013; note: potency is the fitted concentration of half-maximal effect; nearly all actives have a fitted effect of over 55% in size
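DT40 Tdp1-/-;hTDP1 cells, no CPT (DMSO vehicle only), 400 cells/well; compounds pin-transferred; ≥48 hr, 37 °C; CellTiter-Glo 30 min RT dark, luminescence read.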
ELG1 DNA repair = blocks ELG1-dependent DNA repair in HEK293T cells | HEK293T ELG1-luciferase reporter, luminescence, 16 h; DNA damage induced by 5-fluorouridine | Potency, µM (top dose mostly 46.1 µM), for the others: at the top dose activity change, negative = inhibition, usual class: inhibitors | 2.3% of 330,000 active | AID 504467; note: potency is the fitted concentration of half-maximal effect; nearly all actives have a fitted effect of over 55% in size
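HEK293T cells expressing luciferase-tagged ELG1 (2,000/well) received 5-Fluorouridine plus compound or DMSO for 16 hr at 37 °C. Luciferase was read by ONE-Glo luminescence after 30 min at room temperature.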
HT1080 IDH1KD tx = toxicity to HT-1080 IDH1 knockdown cells (counter line). HT-1080 IDH1 knockdown viability, ATP luminescence, 48 h. Potency, µM (titrated, usually from 46.1 µM), inactives show top-dose activity, negative = toxicity, hits mostly cytotoxic. 2% of 360,000 active. AID 686971;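 note: potency is the fitted concentration of half-maximal effect; 0% = DMSO wells and -100% = cell-free medium wells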
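Viability of IDH1-knockdown HT-1080 fibrosarcoma cells was assessed by CellTiter-Glo after 48 h at 37 °C with titrated compound; concentration-effect curves were classified by fit quality and response size.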
IL-1B inflam inh = inhibitors of inflammasome signaling (IL-1 beta secretion); THP-1 LPS/ATP IL-1B secretion, AlphaLISA, 16 h; active compounds read low; activity change, % at 57.5 µM; AID 743279; 4.7% of 360,000 active; in the data active = activity change below about -50%; inconclusive = mostly about -30% to -49%
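THP-1 cells pretreated 1 hr with compounds (up to 57.5 uM final), then stimulated with LPS (250 ng/mL final) plus ATP (1.25 mM final); secreted IL-1B measured by AlphaLISA after 16 hr, decreased signal indicating inhibition.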
HT1080NT lethal = kills 2HG-producing HT-1080-NT fibrosarcoma cells. HT-1080-NT fibrosarcoma viability, CellTiter-Glo ATP luminescence, 48 h. Potency, µM (series often up to 46.1 µM), inactives show at the top dose activity, negative = less viability, usual class: cytotoxic. 1.6% of 360,000 active. AID 686970;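 note: NT is the 2HG producing partner of a matched IDH1 knockdown line; potency is the fitted concentration of half-maximal effect; 0% = DMSO-treated cells and -100% = media-only wells without cells; nearly all actives have a fitted effect of over 55% in size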
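Toxicity toward the 2HG-producing NT line was scored as %Activity, normalised to DMSO and no-cell wells, from CellTiter-Glo luminescence after 48 hours' treatment.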
ELG1 FLuc counter = luciferase inhibition in cell-free luciferin readout for ELG1 hits; shares compounds with ELG1 DNA repair; cell-free firefly luciferase luminescence counter-screen, ViewLux; Potency, µM (highest dose often 46.1 µM), without a hit: at the highest dose activity change, negative = inhibition, hits mostly inhibitors; 3% of 350 active; AID 624247; note: potency is the fitted concentration of half-maximal effect
ELG1 Luc conf = inhibits ELG1-dependent DNA repair in HEK293T cells, confirmed | HEK293T ELG1-luciferase levels, luminescence; cells co-treated with 5-fluorouridine | 68% of 670 active | shares compounds with ELG1 DNA repair | Potency, µM (highest dose often 46.1 µM), for the others: at the highest dose activity change, negative = inhibition, most hits filed as inhibitors; note: potency is the fitted concentration of half-maximal effect; nearly all actives have a fitted effect of over 55% in size
ELG1-Luc MMS = inhibits ELG1-dependent repair under MMS stimulation in HEK293T cells; shares compounds with ELG1 DNA repair; Potency, µM (series often up to 46.1 µM), without a hit: at the top dose activity change, negative = inhibition, usual class: inhibitors; 53% of 670 active; AID 624249; HEK293T luciferase-tagged ELG1 level, MMS stimulated; note: potency is the fitted concentration of half-maximal effect; nearly all actives have a fitted effect of over 60% in size
ELG1 5-FU = confirmation of ELG1 repair inhibitors: viability with 5FU. shares compounds with ELG1 DNA repair. cell viability with 5-FU, ELG1-dependent repair. Potency, µM (doses to about 46.1 µM), without a hit: at the top dose activity change, negative = viability loss, usual class: cytotoxic. 670 tested, under 10 active. AID 624250;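 note: ELG1-luc HEK293T cells cotreated with 5-fluorouridine at 10 µM final; potency is the fitted concentration of half-maximal effect; viability measured 16 h after compound addition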
ELG1 MMS cell = confirmation of ELG1 repair inhibitors: viability with MMS; shares compounds with ELG1 DNA repair; Cell viability with MMS, ELG1-dependent DNA repair; Potency, µM (doses to about 46.1 µM), without a hit: top-dose activity change, negative = viability loss, actives largely listed as cytotoxic; 33% of 670 active; AID 624251;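 note: ELG1-luc HEK293T cells co-treated with 10 µM MMS; potency is the fitted concentration of half-maximal effect; viability read 16 h after compound addition; nearly all actives have a fitted effect of over 60% in size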
ELG1 unstim viab = affects unstimulated cell viability, ELG1 hit counter-screen. 8% of 900 active. AID 624252. shares compounds with ELG1 DNA repair. cell viability counter-screen, unstimulated, luminescence. Potency, µM (series often up to 45.9 µM), inactives show top-dose activity change, negative = loss of viability, usual class: cytotoxic;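 note: potency is the fitted concentration of half-maximal effect; compound exposure lasted 16 hours before reading; nearly all actives have a fitted effect of over 55% in size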
FLuc biochem = counter-screen for ELG1 repair inhibitors: firefly luciferase inhibition | shares compounds with ELG1 DNA repair | purified firefly luciferase, luminescence counter-screen | Potency, µM (titrated, usually from 57.5 µM), for the others: at the highest dose activity, negative = inhibition, usual class: inhibitors | 10% of 350 active; note: potency is the fitted concentration of half-maximal effect
* = called active by the depositor; u = inconclusive; x = not tested or not shown. Unless noted, calls come from the whole dose curve; as a rule, active = well fitted curve in the direction sought with a large enough effect; inconclusive = small, poorly fitted or top-dose-only effect, or another doubt; inactive = no such curve, though single readings can be large; an effect the other way counts as inactive or inconclusive. Unless noted, % is set by controls: 0 for no effect and ±100 for the full control effect.

SMILES | TDP1 cell CPT | TDP1 cell noCPT | ELG1 DNA repair | HT1080 IDH1KD tx | IL-1B inflam inh | HT1080NT lethal | ELG1 unstim viab | others
Cc1ncoc1C(=O)NC1CCCc2c1cnn2-c1ccc(C(C)(C)C)cc1 (stereo not drawn) | 7.31µM* | 7.31µM* | 1.3µM* | u | -10.0 | u | 8.88µM* | ELG1 Luc conf=u;ELG1-Luc MMS=0.791µM*;ELG1 5-FU=-6.4%;ELG1 MMS cell=0.791µM*
COc1ccc(CCn2c(C)cc(C(=O)CSc3nnc(N)s3)c2C)cc1 | u | u | u | -5.4% | -10.4 | -13.3% | x
CCCS(=O)(=O)c1c(S(=O)(=O)CCC)c2c(C)cccn2c1C(N)=O | -15.4% | -9.7% | 14.2% | 1.6% | 8.8 | -3.6% | x
CN=C1SC(CC(=O)Nc2ccccc2F)C(=O)N1/N=C/c1ccc(O)c(OC)c1 (stereo not drawn) | 23.1µM* | 13µM* | 2.91µM* | u | 8.7 | u | u | ELG1 Luc conf=14.1µM*;ELG1-Luc MMS=11.8%;ELG1 5-FU=u;ELG1 MMS cell=-0.5%
CC[C@@H]1CC2=C(C(=O)OC(C)(C)O2)[C@@H](c2ccc(Cl)cc2)O1 | -19.4% | -21.5% | x | -0.4% | 9.4 | 2.0% | x
COc1ccc(NC(=O)CN2CCN(S(=O)(=O)c3ccc(Cl)cc3)CC2)cc1Cl | -28.0% | u | u | -9.5% | -12.6 | -0.1% | x
[N-]=[N+]=Nc1nc2c(N)ncnc2n1C1OC(CO)C(O)C1O (stereo not drawn) | 0.411µM* | 0.581µM* | x | x | x | x | 7.91µM* | ELG1 Luc conf=3.53µM*;ELG1-Luc MMS=3.97µM*;ELG1 5-FU=u;ELG1 MMS cell=u
O=C1/C(=C/c2ccc(O)c(O)c2)Oc2ccccc21 | x | x | x | x | x | x | -11.9%
COc1ccc(-c2ccnc3c(-c4ccc(F)cc4)c(C)nn23)cc1OC | -7.9% | u | x | x | x | x | x
CN(C)S(=O)(=O)c1ccc(Cl)c(NC(=O)CN2CCCC2)c1 | 2.8% | -3.6% | -6.8% | 17.9% | 19.9 | 8.2% | x
Cc1cc(C(=O)Nc2ccc(Br)cn2)sc1C | -17.2% | -12.0% | u | -5.8% | -16.5 | -1.7% | u
Cc1cccc(N2CCN(C(=O)CCCOc3ccccc3)CC2)c1C | u | u | u | -3.1% | 9.5 | -18.8% | x
Cn1cccc1C(=O)Nc1ccc(N2CCOCC2)cc1 | 0.0% | 13.6% | u | -11.1% | -11.9 | -7.9% | -13.4%
Cc1cc(-c2ccc(C)c(S(=O)(=O)N3CC(=O)Nc4ccccc43)c2)on1 | -4.7% | 4.2% | u | -6.4% | 45.7 | -21.7% | x
O=S(=O)(c1cccs1)N1CCN(c2ccc(O)cc2)CC1 | 2.59µM* | 2.59µM* | 1.64µM* | u | 26.1 | -29.9% | u | ELG1 Luc conf=-0.6%;ELG1-Luc MMS=25µM*;ELG1 5-FU=5.4%;ELG1 MMS cell=u
O=c1c2ccccc2oc2c1ccc1ccccc12 | u | u | u | 6.8% | 18.7 | 12.7% | -1.1%
COc1cccc(-c2nnc(-c3ccccc3NC(=O)c3cccc(C(F)(F)F)c3)o2)c1 | -8.4% | -12.0% | x | x | x | x | x
COCC(C)n1c(C)cc(C(=O)COC(=O)c2cc(=O)[nH]c3ccccc23)c1C (stereo not drawn) | u | u | u | -4.6% | -11.6 | 0.6% | 6.1%
O=C(Cn1cnc2cc([N+](=O)[O-])ccc2c1=O)Nc1cccc(S(=O)(=O)N2CCOCC2)c1 | -9.0% | -21.8% | 3.26µM* | u | -27.2 | -27.2% | u | ELG1 Luc conf=u;ELG1-Luc MMS=27.7%;ELG1 5-FU=u;ELG1 MMS cell=-10.8%
CC1Cc2cc(-c3csc(NC(=O)Cc4ccccc4)n3)ccc2N1S(C)(=O)=O (stereo not drawn) | 16.4µM* | 10µM* | 7.31µM* | u | -83.8* | u | 15.8µM* | ELG1 FLuc counter=u;ELG1 Luc conf=12.6µM*;ELG1-Luc MMS=5.61µM*;ELG1 5-FU=u;ELG1 MMS cell=u;FLuc biochem=-7.8%
CCOc1ccc(CCNc2nc3c(c(=O)n(C)c(=O)n3C)n2CC)cc1OCC | 15.8µM* | 14.1µM* | u | 6.1% | 1.6 | -1.2% | -7.2% | ELG1 FLuc counter=-10.6%;ELG1 Luc conf=14.1µM*;ELG1-Luc MMS=11.2µM*;ELG1 5-FU=4.3%;ELG1 MMS cell=-17.7%;FLuc biochem=1.2%
Cc1onc(C(=O)N2CCN(Cc3ccccc3)CC2)c1[N+](=O)[O-] | u | -29.0% | -8.3% | 11.1% | -22.1 | 3.4% | x
CCN(C(=O)CSc1n[nH]c(-c2ccc(OC)cc2)n1)c1c(N)n(Cc2ccccc2)c(=O)[nH]c1=O | 4.4% | 3.0% | x | -4.6% | 35.5 | 0.7% | x
